This note sets out measurements from PubChem BioAssay (EPA / NIEHS).

Active and inactive are the calls of the source. How the source made its calls: active means hit-call score of the fitted dose curve at least 0.9, where 1 is the maximum; inactive means score below 0.9.

A short description of the assay: APR_HepG2_MitoMass_24hr: Apredica 24-hour HepG2 Assay for Mitochondrial Mass (AID 2282912). As to conditions: high-content imaging, actives raise or lower the signal. As to the method:
APR_HepG2_24hr is a cell-based, multiplexed-readout assay that uses HepG2, a human liver cell line, with measurements taken at 24 hours after chemical dosing in a 384-well plate.APR_HepG2_MitoMass_24hr is one of 10 assay component(s) measured or calculated from the APR_HepG2_24hr assay. It is designed to make measurements of cell phenotype, a form of morphology reporter, as detected with fluorescence intensity signals by HCS Fluorescent Imaging technology.Data from the assay component APR_HepG2_MitoMass_24hr was analyzed into 1 assay endpoint. This assay endpoint, APR_HepG2_MitoMass_24hr, was analyzed with bidirectional fitting relative to DMSO as the negative control and baseline of activity. Using a type of morphology reporter, gain or loss-of-signal activity can be used to understand changes in the signaling. Furthermore, this assay endpoint can be referred to as a primary readout, because this assay has produced multiple assay endpoints where this one serves a signaling function. To generalize the intended target to other relatable targets, this assay endpoint is annotated to the cell morphology intended target family, where the subfamily is organelle conformation.
Cells were treated with dimethyl sulfoxide (DMSO) as a solvent control at a final concentration of 0.5% v/v or with compounds in DMSO with a resulting final DMSO concentration of 0.5% v/v. Compound treatment was done at concentrations of 0.39, 0.78, 1.56, 3.12, 6.24, 12.5, 25, 50, 100, and 200 uM in duplicate on each plate. Cells were treated with compounds for 1, 24, or 72 hr. Carbonyl […] m-chloro-phenylhydrazone (CCCP) and taxol were used as positive controls for mitochondrial function and cytoskeletal stability, respectively; DMSO served as the negative control for this experiment. Cells were fixed by the direct addition of 50 uL formaldehyde in Hank's Balanced Salt Solution (HBSS) to a final concentration of 3.7%. After incubation in the fixation medium for 30 min at room temperature (293-298 K), cells were rinsed twice with HBSS and treated with cell permeabilization buffer (16 uL of 0.5% Triton X-100) for 10 min at room temperature (293-298 K) before labeling. For mitochondrial membrane potential and mitochondrial measurements, pre-fixed cells were incubated with 50 uL of MitoTracker Red CMXRos (Invitrogen) at a concentration of 250 nM for 30 min before fixation. In the remaining cases, post-fixed cells were labeled by incubation with a multiplexed mixture of primary antibodies in HBSS for 60 min at room temperature (293-298 K) to detect immunoreactivity of c-Jun (1:500), phospho-histone H3 (1:100), phospho-histone H2A.x (1:200), p53 (1:400), alpha-tubulin (1:200) and Hoechst 33342 (2 ug/mL). Cells were labeled for multiplexed imaging on two separate plates: a) Hoechst 33342, MitoTracker Red, phospho-histone H3, and alpha-tubulin, and b) Hoechst 33342, phospho-histone H2A.x, and c-Jun. A final rinse with HBSS (50 uL) was performed before analysis. The primary and secondary antibodies for the proteins were phospho-histone H3 (rabbit anti-phospho-histone H3 and FITC-donkey anti-rabbit IgG), phospho-histone H2A.x (mouse anti-phospho-histone H2A.x and FITC-donkey anti-mouse IgG), c-Jun (rabbit anti-phospho-c-Jun and Cy3-donkey anti-rabbit IgG), p53 (sheep anti-p53 and Cy5-donkey anti-sheep IgG), alpha-tubulin (mouse anti-alpha-tubulin and Cy5-donkey anti-mouse IgG). These antibodies are available as the CellCiphr HepG2 assay kit (Millipore).Digital images of each well were captured using a Cellomics ArrayScan VTI (Thermo Scientific Cellomics) (0.8 NA objective, 0.63x optical coupler, and XF-93 filter set) at 20x magnification. The images were acquired using the autofocus feature of the ArrayScan instrument, which entails the following steps. First, the camera focuses on channel 1 (Hoechst 33342), where nuclei are identified. Second, a Z offset of 1 um is used for capturing mitochondria (MitoTracker Red). […]
As for `O=C(CCCN1CCC(O)(c2ccc(Cl)cc2)CC1)c1ccc(F)cc1`, the AC50 is 46 µM (active).

Regarding `CCCCCCCCCCCCCCC`, the call was inactive.

With `CN(C)CCOC(c1ccccc1)c1ccccc1`, the compound was classed as inactive.

Turning to `CCCCCCCCCCCCOS(=O)(=O)O`, the outcome was inactive.

Take `CCCCC=O`: the compound was called inactive.

On to `CCCCC(CC)C(=O)O` (stereo not given), for which the compound was classed as inactive.

In the case of `Cc1[nH]nc2c1N=C(c1ccccc1Cl)c1cc([N+](=O)[O-])ccc1N2`, the AC50 was 1.09 µM (active).

As to `N=C(N)c1ccc(OCCCCCOc2ccc(C(=N)N)cc2)cc1`, the AC50 is 30 µM (active).

For the compound `O=C(c1ccccc1)c1ccccc1`, the outcome was inactive.

With `CC(=O)Nc1ccc(O)cc1`, the compound was called inactive.

`O=C1NS(=O)(=O)c2ccccc21`: the outcome was inactive.

For the compound `CCCCc1oc2ccccc2c1C(=O)c1cc(I)c(OCCN(CC)CC)c(I)c1`, the AC50 is 20.7 µM (active).

For the compound `OCC(CO)(CBr)CBr`, the call was inactive.

`CN(Cc1cnc2nc(N)nc(N)c2n1)c1ccc(C(=O)N[C@@H](CCC(=O)O)C(=O)O)cc1`: the result was inactive.

Turning to `CS(=O)(=O)c1ccc([C@@H](CC2CCCC2)C(=O)Nc2cnccn2)cc1Cl`, the call was inactive.
